Laboratory results reported in PubChem BioAssay (EPA / NIEHS).
“And” between values parts separate entries of the source, which are not always exact repeats. Equal entries are not always repeated. Inconclusive results are not listed. Some compounds were tested as several samples or in several runs, with calls that do not always agree. The source made the active and inactive calls. How the source made its calls, unless noted: active means hit-call score of the fitted dose curve at least 0.9, where 1 is the maximum; inconclusive means response in the unintended direction; inactive means score below 0.9.

Tests used:
[1] = biological target: human Peroxisome Proliferator-activated Receptor alpha (PPARa), PPARA (gene 5465) (UniProt Q07869); test: ATG_PPARa_TRANS: Attagene TRANS-FACTORIAL HepG2 Assay for human Peroxisome Proliferator-activated Receptor alpha (PPARa) (AID 2283001);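 on AC50: potency for gain of reporter signal over DMSO so agonist or activator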
Procedure, shortened: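 Transfected HepG2 cells treated with test chemical for 24 h. RNA isolated, reverse-transcribed with oligo(dT), PCR-amplified, FAM-labelled and HpaI-digested. Fragments sized by capillary electrophoresis; gain-of-signal fit relative to DMSO.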

[2] = biological target: human Peroxisome Proliferator-activated Receptor delta (PPARd), PPARD (gene 5467) (UniProt Q03181); test: ATG_PPARd_TRANS: Attagene TRANS-FACTORIAL HepG2 Assay for human Peroxisome Proliferator-activated Receptor delta (PPARd) (AID 2283002)
Procedure, shortened: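 Transient HepG2 transfection (multiple GAL4-UAS RTUs, chimeric receptor-Gal4); 24 h dosing; total RNA → oligo(dT) RT → PCR → 6-FAM primer extension → HpaI cut → CE. Positive direction vs DMSO.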

[3] = biological target: Retinoic acid receptor alpha (Homo sapiens) (UniProt P10276); test: ATG_RARa_TRANS: Attagene TRANS-FACTORIAL HepG2 Assay for human Retinoic Acid Receptor alpha (RARa) (AID 2283005);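 on AC50: potency for increased reporter signal meaning RARa activation over DMSO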
Procedure, shortened: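 Reporter transcripts, measured by RT-PCR with fluorescent labeling and capillary electrophoresis after 24 h dosing, reflect activity of an exogenous human RARa–GAL4 fusion in transiently transfected HepG2. Fitted for increase relative to DMSO.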

[4] = biological target: Peroxisome proliferator-activated receptor gamma (Homo sapiens) (UniProt P37231); test: ATG_PPARg_TRANS: Attagene TRANS-FACTORIAL HepG2 Assay for human Peroxisome Proliferator-activated Receptor-gamma (PPARg) (AID 2283007)
Procedure, shortened: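 A TRANS-format multiplexed reporter assay measures activity of an exogenous chimeric NR-Gal4 protein in HepG2 cells. After 24 h of chemical exposure, reporter transcripts are amplified, fluorescently labelled and sized by capillary electrophoresis, with gain of signal scored against DMSO.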

[5] = biological target: Nuclear receptor subfamily 1 group I member 2 (Homo sapiens) (UniProt O75469); test: ATG_PXR_TRANS: Attagene TRANS-FACTORIAL HepG2 Assay for human Pregnane X Receptor (PXR) (AID 2283008)
Procedure, shortened: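 Transactivation by exogenous PXR–GAL4 fusion measured as reporter transcript induction after 24 h compound treatment of transfected human HepG2 cells. Read-out via RT-PCR and capillary electrophoresis of labelled fragments, fitted upward relative to DMSO.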

[6] = biological target: human Retinoic Acid Receptor gamma (RARg), RARG (gene 5916) (UniProt P13631); test: ATG_RARg_TRANS: Attagene TRANS-FACTORIAL HepG2 Assay for human Retinoic Acid Receptor gamma (RARg) (AID 2283009);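 on AC50: AC50 is for reporter induction above DMSO meaning RARg activation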
Procedure, shortened: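 Gain-of-signal relative to DMSO is reported from fluorescent capillary electrophoresis of RT-PCR reporter products. These came from HepG2 cells expressing transfected RARg-GAL4 chimeras with UAS reporters, harvested 24 h after dosing.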

[7] = biological target: human RAR-related Orphan Receptor beta (RORb), RORB (gene 6096) (UniProt Q92753); test: ATG_RORb_TRANS: Attagene TRANS-FACTORIAL HepG2 Assay for human RAR-related Orphan Receptor beta (RORb) (AID 2283010)
Procedure, shortened: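 Multiplexed transcription-factor reporter assay: HepG2 cells transiently carrying NR-Gal4/GAL4-UAS constructs, 24 h treatment, mRNA quantified by RT-PCR plus capillary electrophoresis fluorescence; activity scored as induction over DMSO.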

[8] = read-out: Intercellular Adhesion Molecule 1 (ICAM1), ICAM1 (gene 3383); test: BSK_3C_ICAM1: BioMAP Diversity Plus: 3C Assay for Intercellular Adhesion Molecule 1 (ICAM1) Biomarker Activity (AID 2283003; active means hit-call score of the fitted dose curve at least 0.9, where 1 is the maximum; inactive means score below 0.9); conditions: primary human endothelial cells (HUVEC); actives raise or lower the signal
Procedure, shortened: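 Using DMSO as baseline, bidirectional curve fitting was applied to ICAM-1 ELISA signals from HUVEC in the 3C system, measured 24 h after compound addition.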

[9] = biological target: human Retinoic Acid Receptor beta (RARb), RARB (gene 5915) (UniProt P10826); test: ATG_RARb_TRANS: Attagene TRANS-FACTORIAL HepG2 Assay for human Retinoic Acid Receptor beta (AID 2283004)
Procedure, shortened: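 Fluorescent capillary-electrophoresis detection of GAL4-UAS reporter mRNA defines the endpoint, with induction over DMSO-treated wells scored as activity. Transiently transfected human hepatoma HepG2 cells expressing exogenous NR–Gal4 proteins are exposed to test chemicals for 24 h.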

[10] = BSK_3C_Proliferation: Cell Proliferation Assessment in the BioMAP Diversity Plus: 3C Assay (AID 2283006; active means hit-call score of the fitted dose curve at least 0.9, where 1 is the maximum; inactive means score below 0.9;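 on AC50: potency may reflect either rise or fall in cell number versus DMSO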); conditions: primary human endothelial cells (HUVEC)
Procedure, shortened: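 Measured here: sulforhodamine B (0.1%) staining of TCA-fixed sub-confluent umbilical vein endothelial cultures 48 h post-dosing, absorbance 560 nm. DMSO served as negative control and baseline; both signal gain and loss were modelled.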

Measured: AC50

Sequence of human Retinoic Acid Receptor beta (RARb), RARB (gene 5915) (P10826 whole entry, looked up, the tested form may be a part): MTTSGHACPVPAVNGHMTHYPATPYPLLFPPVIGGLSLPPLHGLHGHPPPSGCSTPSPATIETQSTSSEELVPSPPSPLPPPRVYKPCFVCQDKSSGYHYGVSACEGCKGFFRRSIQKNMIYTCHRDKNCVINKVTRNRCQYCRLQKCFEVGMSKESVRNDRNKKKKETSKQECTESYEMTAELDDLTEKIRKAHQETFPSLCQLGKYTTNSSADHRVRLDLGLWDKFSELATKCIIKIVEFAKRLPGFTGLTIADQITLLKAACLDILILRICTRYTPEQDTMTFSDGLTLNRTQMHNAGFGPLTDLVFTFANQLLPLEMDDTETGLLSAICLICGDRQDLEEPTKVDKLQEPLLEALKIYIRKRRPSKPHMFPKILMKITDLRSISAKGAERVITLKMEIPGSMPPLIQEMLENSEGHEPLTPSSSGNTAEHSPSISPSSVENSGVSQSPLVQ
Sequence of human RAR-related Orphan Receptor beta (RORb), RORB (gene 6096) (Q92753 whole entry, looked up, the tested form may be a part): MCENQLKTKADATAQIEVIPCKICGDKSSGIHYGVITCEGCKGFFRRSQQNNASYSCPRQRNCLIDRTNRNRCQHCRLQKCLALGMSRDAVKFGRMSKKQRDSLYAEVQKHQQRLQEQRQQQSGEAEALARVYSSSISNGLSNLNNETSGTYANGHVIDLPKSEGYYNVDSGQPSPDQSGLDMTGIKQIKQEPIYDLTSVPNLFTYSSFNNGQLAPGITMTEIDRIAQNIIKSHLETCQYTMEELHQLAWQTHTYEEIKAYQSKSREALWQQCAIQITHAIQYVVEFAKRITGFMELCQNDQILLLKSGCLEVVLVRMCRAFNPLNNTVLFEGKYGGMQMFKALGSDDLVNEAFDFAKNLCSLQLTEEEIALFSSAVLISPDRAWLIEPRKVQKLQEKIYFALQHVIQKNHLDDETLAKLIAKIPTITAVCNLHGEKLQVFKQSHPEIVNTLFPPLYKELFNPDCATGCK
Sequence of human Peroxisome Proliferator-activated Receptor alpha (PPARa), PPARA (gene 5465) (Q07869 whole entry, looked up, the tested form may be a part): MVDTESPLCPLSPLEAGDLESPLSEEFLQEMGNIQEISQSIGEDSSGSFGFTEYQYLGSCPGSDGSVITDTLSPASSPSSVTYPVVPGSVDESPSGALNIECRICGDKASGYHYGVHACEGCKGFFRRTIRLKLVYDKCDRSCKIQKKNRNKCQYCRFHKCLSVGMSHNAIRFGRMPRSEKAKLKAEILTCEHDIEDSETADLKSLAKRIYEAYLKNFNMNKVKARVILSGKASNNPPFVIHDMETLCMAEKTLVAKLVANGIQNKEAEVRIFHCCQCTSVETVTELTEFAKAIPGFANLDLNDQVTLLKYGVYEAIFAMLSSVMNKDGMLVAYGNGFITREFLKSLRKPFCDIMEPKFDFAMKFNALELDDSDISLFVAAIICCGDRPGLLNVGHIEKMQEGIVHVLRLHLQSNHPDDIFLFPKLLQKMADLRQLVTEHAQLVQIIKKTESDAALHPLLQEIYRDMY
Sequence of Nuclear receptor subfamily 1 group I member 2 (Homo sapiens) (O75469 whole entry, looked up, the tested form may be a part): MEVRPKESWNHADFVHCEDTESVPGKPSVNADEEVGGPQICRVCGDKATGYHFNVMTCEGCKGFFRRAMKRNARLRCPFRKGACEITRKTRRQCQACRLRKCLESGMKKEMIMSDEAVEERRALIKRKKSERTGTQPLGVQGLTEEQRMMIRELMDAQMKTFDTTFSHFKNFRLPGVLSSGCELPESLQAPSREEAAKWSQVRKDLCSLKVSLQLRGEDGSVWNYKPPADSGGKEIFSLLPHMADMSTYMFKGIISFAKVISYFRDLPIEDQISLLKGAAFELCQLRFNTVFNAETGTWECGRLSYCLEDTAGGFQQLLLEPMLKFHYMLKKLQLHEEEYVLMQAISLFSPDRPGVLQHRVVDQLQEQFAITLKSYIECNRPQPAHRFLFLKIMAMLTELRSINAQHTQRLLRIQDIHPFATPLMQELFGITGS
Sequence of Peroxisome proliferator-activated receptor gamma (Homo sapiens) (P37231 whole entry, looked up, the tested form may be a part): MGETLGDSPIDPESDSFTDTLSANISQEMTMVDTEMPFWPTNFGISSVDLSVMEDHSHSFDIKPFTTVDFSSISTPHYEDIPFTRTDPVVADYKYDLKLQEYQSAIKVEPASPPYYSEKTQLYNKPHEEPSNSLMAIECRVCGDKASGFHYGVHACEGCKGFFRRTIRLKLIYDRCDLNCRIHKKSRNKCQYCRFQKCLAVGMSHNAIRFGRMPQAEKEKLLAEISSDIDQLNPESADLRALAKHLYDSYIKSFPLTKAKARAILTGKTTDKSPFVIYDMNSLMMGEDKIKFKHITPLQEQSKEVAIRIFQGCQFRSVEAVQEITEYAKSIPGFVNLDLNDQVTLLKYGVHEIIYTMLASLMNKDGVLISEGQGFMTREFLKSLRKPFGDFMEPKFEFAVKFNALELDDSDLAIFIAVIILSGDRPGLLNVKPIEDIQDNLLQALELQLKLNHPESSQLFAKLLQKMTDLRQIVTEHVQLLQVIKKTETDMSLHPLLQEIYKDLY
Sequence of human Peroxisome Proliferator-activated Receptor delta (PPARd), PPARD (gene 5467) (Q03181 whole entry, looked up, the tested form may be a part): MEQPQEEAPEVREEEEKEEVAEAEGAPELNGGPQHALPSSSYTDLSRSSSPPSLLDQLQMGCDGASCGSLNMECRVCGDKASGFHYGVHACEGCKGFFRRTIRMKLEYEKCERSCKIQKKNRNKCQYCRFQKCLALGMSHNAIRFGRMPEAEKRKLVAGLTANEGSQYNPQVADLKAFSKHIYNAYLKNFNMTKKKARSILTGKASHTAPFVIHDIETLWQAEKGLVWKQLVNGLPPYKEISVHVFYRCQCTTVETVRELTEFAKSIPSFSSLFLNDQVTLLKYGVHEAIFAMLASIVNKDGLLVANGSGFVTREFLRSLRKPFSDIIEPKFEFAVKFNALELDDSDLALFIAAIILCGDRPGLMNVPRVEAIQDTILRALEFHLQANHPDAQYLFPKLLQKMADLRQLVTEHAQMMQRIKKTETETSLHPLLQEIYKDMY
Sequence of Retinoic acid receptor alpha (Homo sapiens) (P10276 whole entry, looked up, the tested form may be a part): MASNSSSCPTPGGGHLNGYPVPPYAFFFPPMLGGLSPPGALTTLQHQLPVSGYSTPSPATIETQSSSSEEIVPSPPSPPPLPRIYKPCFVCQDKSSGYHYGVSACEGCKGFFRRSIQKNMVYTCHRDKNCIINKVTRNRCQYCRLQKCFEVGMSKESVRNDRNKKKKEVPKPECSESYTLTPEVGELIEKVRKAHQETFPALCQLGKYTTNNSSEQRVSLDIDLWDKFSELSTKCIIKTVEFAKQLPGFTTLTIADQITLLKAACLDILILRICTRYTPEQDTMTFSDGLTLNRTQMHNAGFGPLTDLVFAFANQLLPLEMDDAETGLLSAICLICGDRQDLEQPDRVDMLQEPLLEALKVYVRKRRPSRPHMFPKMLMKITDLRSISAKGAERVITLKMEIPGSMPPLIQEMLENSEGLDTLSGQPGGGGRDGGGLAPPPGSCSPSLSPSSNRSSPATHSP
Sequence of human Retinoic Acid Receptor gamma (RARg), RARG (gene 5916) (P13631 whole entry, looked up, the tested form may be a part): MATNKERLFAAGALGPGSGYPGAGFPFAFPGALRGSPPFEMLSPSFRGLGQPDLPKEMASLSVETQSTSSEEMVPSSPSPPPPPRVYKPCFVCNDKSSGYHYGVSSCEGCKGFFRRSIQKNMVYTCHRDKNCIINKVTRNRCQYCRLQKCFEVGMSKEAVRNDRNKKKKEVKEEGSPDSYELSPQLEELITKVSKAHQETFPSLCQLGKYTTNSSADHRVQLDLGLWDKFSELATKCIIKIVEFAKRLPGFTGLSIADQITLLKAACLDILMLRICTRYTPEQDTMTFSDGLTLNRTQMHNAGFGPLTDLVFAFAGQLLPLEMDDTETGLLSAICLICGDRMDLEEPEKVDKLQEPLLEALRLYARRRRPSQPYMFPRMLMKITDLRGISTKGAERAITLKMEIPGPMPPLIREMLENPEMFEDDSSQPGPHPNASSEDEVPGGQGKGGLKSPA

O=C1OC2(c3ccccc31)c1cc(Br)c(O)c(Br)c1Oc1c2cc(Br)c(O)c1Br
inactive: [1] | [2] | [3] | [4] | [5] | [6] | [7]
active: [4] 51.8 µM | [5] 8.91 µM

Cc1ccc(S(=O)(=O)O)c(C)c1
inactive: [1] | [2] | [4] | [5] | [7]

NC(=O)N1C(=O)C(C(=O)c2cc(Cl)cs2)c2cc(F)c(Cl)cc21 (stereo not drawn)
active: [10] 11 µM | [4] 2.71 µM | [5] 11 µM
inactive: [1] | [2] | [8] | [9] | [3] | [6] | [7]

CC(O)C(=O)O (stereo not drawn)
inactive: [1] | [2] | [9] | [3] | [5] | [6] | [7]

CCCCC(CC)COC(=O)CCCCC(=O)OCc1ccccc1 (stereo not drawn)
inactive: [1] | [2] | [8] | [10] | [4] | [6] | [7]
active: [5] 17.8 µM

CC(C)CCCCCCOC(=O)CCCCC(=O)OCCCCCCC(C)C
inactive: [1] | [2] | [8] | [3] | [10] | [4] | [6]

OCCC(F)(F)C(F)(F)C(F)(F)C(F)(F)C(F)(F)C(F)(F)F
inactive: [1] | [2] | [8] | [9] | [3] | [10] | [4] | [5] | [6] | [7]
active: [8] 54.7 µM and 44.7 µM | [10] 46.5 µM and 56.6 µM

NC(=O)N(O)[C@@H]1C=C[C@H](Oc2cccc(Oc3ccc(F)cc3)c2)C1
active: [10] 9.97 µM | [4] 10.1 µM | [5] 7.33 µM
inactive: [1] | [2] | [8] | [9] | [6]

CC(=O)NC1(c2cccc(F)c2)CCN(CC[C@@]2(c3ccc(Cl)c(Cl)c3)CN(c3ccccc3)C(=O)CO2)CC1
inactive: [1] | [2] | [9] | [6]
active: [10] 20.8 µM | [4] 49.1 µM | [5] 8.59 µM

OCCC(F)(F)C(F)(F)C(F)(F)C(F)(F)C(F)(F)C(F)(F)C(F)(F)C(F)(F)F
inactive: [1] | [2] | [8] | [5] | [7]
active: [8] 40.5 µM and 15.1 µM | [10] 12.7 µM and 17.4 µM and 19.9 µM

CCCCC[C@H](O)CC(=O)CCc1ccc(O)c(OC)c1
inactive: [1] | [2] | [6]
active: [4] 27.8 µM | [5] 27.6 µM

FC(F)(I)C(F)(F)C(F)(F)C(F)(F)C(F)(F)C(F)(F)I
active: [1] 27.3 µM | [10] 12.9 µM [middle of 5 runs] | [4] 14.4 µM | [5] 33.4 µM
inactive: [2]

CCCCC(CC)COC(=O)CCCCC(=O)OCC(CC)CCCC (stereo not drawn)
inactive: [1] | [2] | [8] | [9] | [3] | [10] | [4] | [5] | [6] | [7]

CC(=O)CC(C)(C)O
inactive: [1] | [2] | [8] | [9] | [3] | [10] | [4] | [5] | [6]

CCCOC(=O)c1ccc(O)cc1
active: [4] 45.6 µM | [5] 100 µM
inactive: [1] | [2] | [8] | [9] | [3] | [10] | [5] | [6]

Nc1cccc2c(N)cccc12
inactive: [1] | [2] | [8] | [9] | [10] | [4] | [5] | [6] | [7]

O=[N+]([O-])c1ccc(O)cc1
inactive: [1] | [2] | [8] | [10] | [4]

CCCCCCCCOC(=O)CCCCCCCCC(=O)OCCCCCCCC
inactive: [1] | [2] | [8] | [10] | [4]

CCN(CC)CCNc1ccc(CNC=O)c2sc3ccc(OC)cc3c(=O)c12
inactive: [2] | [6] | [7]
active: [1] 0.878 µM | [8] 30.8 µM | [10] 13.8 µM | [4] 0.718 µM | [5] 0.228 µM

CCC(=C(c1ccc(O)cc1)c1ccc(OCCN(C)C)cc1)c1ccccc1
inactive: [1] | [2] | [9] | [3] | [4] | [6]
active: [1] 11.8 µM | [8] 12.6 µM | [10] 5.85 µM | [4] 10.9 µM and 9.84 µM and 11.1 µM | [5] 3.28 µM [middle of 4 runs]

COc1cc(CCC(=O)CC(=O)CCc2ccc(O)c(OC)c2)ccc1O
active: [4] 4.39 µM | [5] 5.26 µM
inactive: [1] | [2] | [9] | [3] | [6]

O=C(O)c1ccccc1C(c1ccc(O)cc1)c1ccc(O)cc1
inactive: [1] | [2] | [8] | [9] | [3] | [10] | [5] | [6] | [7]

Oc1cccc(O)c1
inactive: [1] | [2] | [8] | [9] | [10] | [4] | [5]

CN(C)C=O
inactive: [1] | [8] | [9] | [3] | [10] | [4]

COC(=O)CCCCC(=O)OC
inactive: [1] | [2] | [8] | [3] | [10] | [5]

OC1CCCCC1
inactive: [1] | [2] | [8] | [10]

OC1CCC(C2CCCCC2)CC1 (stereo not drawn)
active: [5] 23.9 µM
inactive: [1] | [2] | [8] | [9] | [10] | [4] | [5]

CCCCCCCCCCCCCC[N+](C)(C)C
active: [8] 7.59 µM | [3] 48.5 µM | [10] 1.73 µM | [4] 26.6 µM | [6] 36.6 µM
inactive: [1] | [2] | [9] | [3] | [4] | [5] | [6] | [7]

NCC(F)(F)C(F)(F)C(F)(F)C(F)(F)C(F)(F)C(F)(F)C(F)(F)F
inactive: [1] | [2] | [8] | [3] | [10] | [4] | [5] | [6]

C[C@@H]1C[C@H]2[C@@H]3CCC4=CC(=O)C=C[C@]4(C)[C@@]3(F)[C@@H](O)C[C@]2(C)[C@@]1(O)C(=O)COP(=O)(O)O
inactive: [1] | [2] | [8] | [10] | [4] | [5] | [7]
